“And” between values parts separate entries of the source, which are not always exact repeats. Equal values may be shown once.

This test relates to H9c2. The test is described as follows: protection of cardiomyocytes from stress damage, SAR follow-up, cell-based, panel, H9c2 and HL-1, ATP luminescence, set 2 (AID 651871).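 Note: cells exposed to stressor for 2 h before ATP readout; reference of the scale not given here.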 The conditions noted are these: H9c2/HL-1 cardiomyocytes, H2O2 oxidative stress; with H2O2, run 4, at 79 µM (top of the series).
As for `COc1cc(-c2cc(C(=O)Nc3cccc(C(=O)NCc4ccccc4)c3)c3ccccc3n2)cc(OC)c1OC`, the activity (protection/inhibition) stood at 87.2%.
Consider `COc1ccc2c(c1OC)C(=O)N1c3ccccc3C(=O)N(Cc3cccc(Cl)c3Cl)C21` (centres undefined), for which the activity (protection/inhibition) was 52.4% and 40.9%.
On to `CCOC(=O)c1cccc(NC(=O)CNC(=O)c2cc(-c3cc(OC)c(OC)c(OC)c3)nc3ccccc23)c1`, for which the activity (protection/inhibition) turned out to be 115%.
As to `COc1ccc2nc(-c3cc(OC)c(OC)c(OC)c3)cc(C(=O)NCC(=O)Nc3ccc(C(C)=O)cc3)c2c1`, the activity (protection/inhibition) was 86.1% and 56.6%.

These data come from PubChem BioAssay AID651871 (Sanford-Burnham Center for Chemical Genomics, 2012).
